BoNT-A LC inh2 – blocks Botulinum neurotoxin A light chain protease | multiplex microsphere protease substrate cleavage, flow cytometry | inhibition, % at 10 µM | AID 588499 | 360,000 compounds, 0.17% hits; note: plate controls were buffer without enzyme for full effect and enzyme alone for no effect
BoNT-F LC inh – blocks Botulinum neurotoxin F light chain protease | Multiplex microsphere protease cleavage assay, flow cytometry | inhibition, % at 10 µM | 360,000 compounds, 0.22% hits; in the data active = inhibition above about 35%, passing the limit was not always enough; inconclusive = no clear call, values can overlap the other calls; note: plate controls were buffer without enzyme for full effect and enzyme alone for no effect
Bead autofluor – compound fluorescence in toxin protease inhibitor counterscreen; compound autofluorescence counterscreen, microsphere flow cytometry; hits give high values; fluorescence intensity (concentration not given with the values); 360,000 compounds, 3.1% hits; AID 624483; in the data active = fluorescence intensity above about 16000; inconclusive = no clear call, values can overlap the other calls
Anthrax LF inh2 – blocks Bacillus anthracis lethal factor protease; 360,000 compounds, 0.12% hits; inhibition, % at 10 µM; multiplex microsphere protease cleavage assay, LF; P15917; note: plate controls were buffer without enzyme for full effect and enzyme alone for no effect
Active calls of the source: *; ? = inconclusive. A selection: hits, their analogues and other compounds. The true share with any hit is near 3.5%. Cut-off read from the data, not from the text of the source, unless noted: active = inhibition above about 30%; inconclusive = no clear call, values can overlap the other calls; inactive = below that.

SMILES	BoNT-A LC inh2	BoNT-F LC inh	Bead autofluor	Anthrax LF inh2
O=[N+]([O-])c1ccc(N2CCCCCC2)c2nonc12	53*	115*	14674	26
CCN(C(=O)COC(=O)c1nc(Cl)ccc1Cl)C1CCS(=O)(=O)C1 (stereo not drawn)	2	3	6343	-3
Cc1ccc(Nc2nc(Oc3ccc(=O)[nH]n3)nc(N(C)C)n2)cc1	0	-13	4829	-5
CCOC(=O)c1cc(S(=O)(=O)N2CCC(C)CC2)cn1C	0	6	5520	3
Cc1nc2ccc(Cl)cc2nc1C	?	?	4496	5
COCCSc1ccccc1C(=O)Nc1nnc(COC)s1	0	1	23162*	1
CCN(CC(=O)Nc1ccc2c(c1)OCCO2)CC(=O)Nc1ccc2c(c1)OCO2	0	6	4394	-1
OCCNc1nc2ccccc2n1CC(O)c1ccccc1 (stereo not drawn)	0	1	3958	-4
CN1N=C(C(=O)N2CCCC(N3CCN(c4ccc(F)cc4)CC3)C2)CCC1=O (stereo not drawn)	2	1	5543	0
CCOc1ccc(CCNC(=O)COC(=O)c2cccnc2OCC)cc1OCC	-1	0	16322*	-2
CS(=O)(=O)c1ccccc1C(=O)Nc1cccc2ncccc12	5	13	3450	11
CC(=O)Nc1cccc(-c2nnc(SCC(=O)N3CCCCC3)n2C)c1	-2	-3	24749*	0
COc1ccc(-n2c(COc3ccccc3)nnc2SCc2ccc(C#N)cc2)cc1	0	-2	19781*	-7
Cn1c(CN2CCCCC2)nc2cc(NC(=O)c3ccccc3)ccc21	2	1	22188*	4
COc1ccccc1NS(=O)(=O)c1cccc(C(=O)NCC(c2ccco2)N(C)C)c1 (stereo not drawn)	-1	7	?	-1
Cc1ccc(S(=O)(=O)C(C#N)c2nc3ccccc3nc2N2CC(C)OC(C)C2)cc1C (stereo not drawn)	0	-4	17403*	3
CCCC(C(=O)OCC)P(=O)(c1ccccc1)c1ccccc1 (stereo not drawn)	?	1	23167*	-3
Cc1ccc2cc(C(c3nnnn3CC3CCCO3)N3CCc4ccccc4C3)c(=O)[nH]c2c1 (stereo not drawn)	2	3	22554*	1
CCC1(C)Cc2c(sc3nnn(CC(=O)Nc4ccccc4)c(=O)c23)CO1 (stereo not drawn)	?	2	15796	-8
O=C(Nc1ccccc1C(=O)O)c1ccccc1	0	-10	4105	-1
COc1cccc(NC(=O)COC(=O)CCCc2c[nH]c3ccccc23)c1	3	-2	22839*	-3
CN(C(=O)c1ccc(NC(=O)Cc2cccc(NC(=O)C3CCN(C(=O)C4CCCC4)CC3)c2)cc1)C1CCCC1	0	-2	3354	-12
CC(C)(COC(=O)c1ccccc1)N1CC2CCC(C1)O2	0	-2	2794	0
COc1ccc(OP(=O)(Nc2ccccc2)Nc2ccccc2)cc1	16	14	17088*	-13
CCOC(=O)Cc1csc(NC(=O)c2ccc(S(=O)(=O)N3CCCCC3)cc2)n1	?	1	22414*	2
SMILES	BoNT-A LC inh2	BoNT-F LC inh	Bead autofluor	Anthrax LF inh2
COc1ccccc1NC(=O)Nc1c(C)n(C)n(-c2ccccc2)c1=O	?	2	21129*	-5
CCOC1CCCc2oc(-c3ccc(N(C)C)cc3)c(C(=O)OC)c21 (stereo not drawn)	-1	0	5925	0
CC1CCC/C(=C\Nc2ccc3c(c2)OCO3)C1=O (stereo not drawn)	0	-11	22454*	-6
NC(=O)C(c1ccc(Cl)cc1)c1ncc(C(F)(F)F)cc1Cl (stereo not drawn)	-3	-5	10960	8
O=c1[nH]c2ccc(S(=O)(=O)Nc3ccc(Cl)cc3)cc2[nH]1	-2	?	3584	-10
O=CN(Cc1ccco1)C1(C(=O)NC2CCCCC2)CCCCC1	?	0	22071*	-5
CN1C/C(=C/c2ccncc2)C(=O)/C(=C/c2ccncc2)C1	-6	-6	3711	-4
Cc1ccccc1-n1c(=O)/c(=C\c2ccco2)s/c1=C(/C#N)C(=O)Nc1ccccc1	8	8	20678*	4
COc1ccc(-c2cc(C(=O)O)c(C)o2)cc1OC	1	0	20243*	-5
CC(=O)c1cccc(OC(=O)Oc2cccc(C(C)=O)c2)c1	0	-3	3182	-15
COC(=O)[C@@H](NC(=O)Nc1cccc(OC)c1)C(C)C	5	5	21593*	-8
CCOc1ccc(S(=O)(=O)N2CCC(C(=O)Nc3ccccc3N3CCCC3)CC2)cc1	-1	-14	4356	0
C[C@H](O)C#Cc1ccc2c(c1)O[C@@H](CN(C)Cc1ccc(-c3ccccc3)cc1)[C@H](C)CN([C@@H](C)CO)S2(=O)=O	0	2	3453	-3
CC1(C)N=C(N)NC(Nc2cccc(Br)c2)=N1	0	1	4508	6
Cc1ccc(/C=N/NC(=O)CSc2nnc(-c3ccccc3)n2-c2ccc(Cl)cc2)o1	0	0	2211	-1
CN1CCN(Cc2nc3ccccc3n2C)CC1	?	2	19606*	0
CC(=O)Nc1ccc2c(c1)nc1n2CCSC1	5	1	18041*	-1
CC(C)CN(C(=O)c1cccc(S(=O)(=O)N2CCN(Cc3ccccc3)CC2)c1)C1CCS(=O)(=O)C1 (stereo not drawn)	-2	-6	?	-2
Cc1oc(S(=O)(=O)N2CCOCC2)cc1C(=O)Nc1ccc(Cl)cc1	?	?	4585	7
O=C(NCCC(F)(F)F)C1Cc2c(-c3ccc(Cl)cc3)ccnc2O1 (stereo not drawn)	0	0	3001	1
Cc1cc(C(=O)COC(=O)C2=NNC(=O)CC2)c(C)n1-c1ccccc1	1	2	19448*	-9
COc1cccc(CNC(=O)c2ccc(S(=O)(=O)N3CCCCC3)cc2)c1	0	-1	3688	-4
CCOc1ccc(NC(=O)Cn2cc(C(=O)c3ccco3)c3ccccc32)cc1	14	11	16382*	-14
COc1ccc(C2C(C(=O)c3sc(C)nc3C)=C(O)C(=O)N2CCCn2ccnc2)cc1OC (stereo not drawn)	0	-2	20435*	-1
Cc1cccc(N2CCN(S(=O)(=O)c3ccc4c(c3)n(C)c(=O)c(=O)n4C)CC2C)c1 (stereo not drawn)	?	8	19587*	-4
SMILES	BoNT-A LC inh2	BoNT-F LC inh	Bead autofluor	Anthrax LF inh2
COc1cc2[nH]cc(C(=O)NCc3cccs3)c(=O)c2cc1OC	-6	-6	17586*	0
COc1ccc(C(=O)Nc2ccc(S(=O)(=O)N3CCc4ccccc43)cc2)cc1	-1	-6	16637*	-3
O=c1[nH]nc(SCc2nnc(-c3cccc(Cl)c3)o2)n1C1CCCCC1	?	?	4692	-3
O=C1NC[C@H](Cc2ccc(O)cc2)N(C[C@@H]2CCCN2C[C@H](Cc2ccccc2)N2C[C@H](Cc3ccc(O)cc3)N(CC3CCCCCC3)C(=O)C2=O)C1=O	1	-10	6054	-3
O=[N+]([O-])c1cc(F)c(N2CCOCC2)cc1N1CCCCC1	-5	-8	24982*	-2
CCNC(=O)C1CCCN(C(=O)c2ccc(C(=O)OC)cc2)CC1 (stereo not drawn)	0	6	3493	-4
CSC(=O)CC(=O)NC(=O)c1ccccc1	-4	-6	25369*	-2
O=C(NCc1ccc(Cl)cc1Cl)c1ccccn1	-3	-3	24310*	0
NS(=O)(=O)c1ccc(CCNC(=O)CNC(=O)c2ccccc2F)cc1	0	2	5622	-2
CSc1ccccc1NC(=O)Nc1ccc(F)c(Cl)c1	-4	-10	24571*	-3
Cc1ccc(CSCCNC(=O)/C=C/c2ccc(Cl)cc2)cc1	2	3	21860*	1
O=C(NCc1cccc(C(F)(F)F)c1)C1CCN(c2ncccn2)CC1	1	2	22251*	1
CC(=O)Nc1cccc(NC(=O)c2ccc(Br)cc2)c1	-1	-7	4321	-4
